This note sets out measurements from the supplement of paper PMC8728848.

Only a selection was taken, and the strongest signals are over-represented in it overall.

Common to all, as to test: glycan array binding signal (z-score within array); higher = stronger binding
What all share (settings): glycan notation: IUPAC condensed, linker removed

Experiment [1] addresses Gal(b1-4)GlcNAc(b1-6)[Gal(b1-4)GlcNAc(b1-3)]GalNAc. The gist of the method:
(§1)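 From the Consortium for Functional Glycomics database, 3228 arrays were curated, keeping only those whose protein sequence was available. Binding is given as a within-array Z-score averaged across arrays sharing a protein sequence and across linkers. Negative Z-scores can be read as non-binding.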

The target in another experiment is Gal3S(b1-3)GalNAc. The gist of the method: as §1
In the next experiment the target is Gal3S4S(b1-4)GlcNAc. The procedure, abridged:
as §1

Another experiment deals with Gal3S6S(b1-4)GlcNAc. The gist of the method:
as §1

The target of experiment [2] is GalNAc(b1-4)GlcNAc(b1-2)Man. The procedure, abridged: as §1
For experiment [3], the target named is GlcNAc(a1-4)Gal(b1-4)GlcNAc(b1-3)Gal(b1-4)GlcNAc. The procedure, abridged:
as §1

Experiment [4] has as its target GlcNAc(b1-2)Man(a1-3)[GlcNAc(b1-2)Man(a1-6)]Man(b1-4)GlcNAc(b1-4)GlcNAc. The gist of the method:
as §1

Experiment [5] addresses GlcNAc(b1-2)Man(a1-3)[GlcNAc(b1-2)Man(a1-6)]Man(b1-4)GlcNAc(b1-4)[Fuc(a1-6)]GlcNAc. The procedure, abridged:
as §1

The target in experiment [6] is GlcNAc(b1-3)Gal(b1-4)GlcNAc(b1-3)Gal(b1-4)GlcNAc(b1-3)Gal(b1-4)GlcNAc(b1-3)Gal(b1-4)GlcNAc(b1-2)Man(a1-3)[GlcNAc(b1-3)Gal(b1-4)GlcNAc(b1-3)Gal(b1-4)GlcNAc(b1-3)Gal(b1-4)GlcNAc(b1-3)Gal(b1-4)GlcNAc(b1-2)Man(a1-6)]Man(b1-4)GlcNAc(b1-4)GlcNAc. The gist of the method: as §1
Experiment [7] has as its target GlcNAc(b1-3)Gal(b1-4)GlcNAc(b1-3)Gal(b1-4)GlcNAc(b1-3)Gal(b1-4)GlcNAc(b1-3)Gal(b1-4)GlcNAc(b1-2)Man(a1-3)[GlcNAc(b1-3)Gal(b1-4)GlcNAc(b1-3)Gal(b1-4)GlcNAc(b1-3)Gal(b1-4)GlcNAc(b1-3)Gal(b1-4)GlcNAc(b1-2)Man(a1-6)]Man(b1-4)GlcNAc(b1-4)[Fuc(a1-6)]GlcNAc. The procedure, abridged:
as §1

Experiment [8] deals with GlcNAc(b1-3)Gal(b1-4)GlcNAc(b1-3)GalNAc. The procedure, abridged:
as §1

Experiment [9] addresses GlcNAc(b1-3)[GlcNAc(b1-6)]GalNAc. The procedure, abridged:
as §1

A further experiment concerns the target GlcNAc(b1-6)GalNAc. The procedure, abridged:
as §1

A further experiment concerns the target Kdn(a2-3)Gal(b1-4)Glc. The gist of the method: as §1
The target of experiment [10] is Man(a1-2)Man(a1-3)[Man(a1-6)]Man(a1-6)[Man(a1-2)Man(a1-3)]Man(b1-4)GlcNAc(b1-4)GlcNAc. The gist of the method:
as §1

Experiment [11] addresses Man(a1-3)[Man(a1-6)]Man(b1-4)GlcNAc(b1-4)GlcNAc. The procedure, abridged: as §1
Experiment [12] deals with Neu5Ac(a2-3)Gal(b1-4)[Fuc(a1-3)]GlcNAc(b1-3)Gal(b1-4)GlcNAc. The procedure, abridged:
as §1

In experiment [13] the target is Neu5Ac(a2-3)Gal6S(b1-4)[Fuc(a1-3)]GlcNAc. The gist of the method: as §1
Experiment [14] deals with Neu5Ac(a2-6)Gal(b1-3)GlcNAc(b1-3)[Gal(b1-4)GlcNAc(b1-6)]Gal(b1-4)Glc. The gist of the method:
as §1

In experiment [15] the target is Neu5Ac(a2-8)Neu5Ac(a2-3)Gal(b1-3)GalNAc(b1-4)[Neu5Ac(a2-8)Neu5Ac(a2-3)]Gal(b1-4)Glc. The gist of the method:
as §1

Experiment [16] deals with Neu5Ac(a2-8)Neu5Ac(a2-3)Gal(b1-4)GlcNAc. The gist of the method:
as §1

The target in experiment [17] is Neu5Gc(a2-3)Gal(b1-4)GlcNAc(b1-3)Gal(b1-4)GlcNAc(b1-2)Man(a1-3)[Neu5Gc(a2-3)Gal(b1-4)GlcNAc(b1-3)Gal(b1-4)GlcNAc(b1-2)Man(a1-6)]Man(b1-4)GlcNAc(b1-4)GlcNAc. The procedure, abridged:
as §1

The target in experiment [18] is Neu5Gc(a2-6)Gal(b1-4)GlcNAc. The procedure, abridged: as §1
Experiment [19] addresses Neu5Gc(a2-8)Neu5Gc(a2-3)Gal(b1-4)GlcNAc. The gist of the method: as §1

B1: Gal 3C (Homo sapiens), P17931 (protein)
chain: YGAPAGPLIVPYNLPLPGGVVPRMLITILGTVKPNANRIALDFQRGNDVAFHFNPRFNENNRRVIVCNTKLDNNWGREERQSVFPFESGKPFKIQVLVEPDHFKVAVNDAHLLQYNHRVKKLNEISKLGISGDIDLTSASYTMI
Consider B1, for which the “glycan array binding signal (z-score)” value in experiment [1] was -0.244; in the experiment with Gal3S(b1-3)GalNAc, -0.289; with Gal3S4S(b1-4)GlcNAc it was -0.291; with Gal3S6S(b1-4)GlcNAc it was -0.289; in experiment [2], -0.274; in [3], -0.2. The “glycan array binding signal (z-score)” value in experiment [4] was -0.279; in experiment [5] it was -0.196; in experiment [6], 4.63; in [7] it was 4.02; in [8], -0.286; in experiment [9], -0.331. Besides, the “glycan array binding signal (z-score)” value with GlcNAc(b1-6)GalNAc is -0.322; with Kdn(a2-3)Gal(b1-4)Glc it was -0.237; in [10] it was -0.298; in experiment [11] it was -0.065; in [12], -0.191; in experiment [13], -0.327. Further, the “glycan array binding signal (z-score)” value is -0.3 in [14]; -0.226 in experiment [15]; -0.266 in [16]; -0.152 in experiment [17]; -0.31 in experiment [18]; -0.336 in experiment [19].
